Rv3671c inh: Rv3671c (M. tuberculosis) protease inhibition | inhibition, % at 5.96 µM | 320,000 compounds, 0.048% hits | P9WHR9; in the data active means inhibition above about 38%;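 further: extracellular domain of Rv3671c used as enzyme; 0% = enzyme with DMSO and 100% = no enzyme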
Target sequence (P9WHR9 whole entry, looked up, the tested form may be a part): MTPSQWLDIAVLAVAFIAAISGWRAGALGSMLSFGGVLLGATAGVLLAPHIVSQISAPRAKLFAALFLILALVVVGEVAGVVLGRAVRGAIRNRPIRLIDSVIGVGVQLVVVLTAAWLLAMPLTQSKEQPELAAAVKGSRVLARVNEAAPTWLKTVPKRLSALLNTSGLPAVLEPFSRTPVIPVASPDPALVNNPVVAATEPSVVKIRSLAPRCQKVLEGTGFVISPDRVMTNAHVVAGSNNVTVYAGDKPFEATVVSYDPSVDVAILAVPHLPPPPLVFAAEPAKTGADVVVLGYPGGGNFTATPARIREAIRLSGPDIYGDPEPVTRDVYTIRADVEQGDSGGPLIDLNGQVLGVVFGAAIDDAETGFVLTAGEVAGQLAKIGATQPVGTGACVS
RecA intein inh: Mtb RecA intein splicing inhibition. P9WHJ3. cell-free RecA intein splicing, fluorescence. inhibition, % (no concentration beside the values). 290,000 compounds, 0.75% hits. AID 2221; in the data active means inhibition above about 30%;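 further: 0% = vehicle wells and 100% = reference inhibitor control wells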
Mtb FBA inh: Mtb fructose-bisphosphate aldolase inhibition. P9WQA3. purified M. tuberculosis FBA, fluorescence read-out. inhibition, % at 1 µM. 360,000 compounds, 2.3% hits. AID 588726; in the data active means inhibition above about 27%;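 further: 0% = vehicle and 100% = reference inhibitor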
Mtb bLac sens: beta-lactam sensitization of Mtb H37Rv; M. tuberculosis H37Rv growth with meropenem, percent inhibition; inhibition, % at 25 µM; 330,000 compounds, 0.27% hits; call rule not given here;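 further: growth measured after seven days incubation then overnight dye step; 0% = bacteria only wells and 100% = bacteria with antibiotic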
UGM FP inh: Mtb UDP-galactopyranose mutase inhibition. purified UGM, fluorescence polarization probe displacement. AID 504406. 320,000 compounds, 0.06% hits. inhibition, % at 10 µM; in the data active means inhibition above about 10%, passing the limit was not always enough
GDH-TPI inh: inhibits GDH-TPI coupling enzymes, artifact for Mtb FBA screen. 360,000 compounds, 1.2% hits. GDH-TPI coupled enzyme counterscreen, NADH absorbance. inhibition, % at 4.8 µM. AID 588335; in the data active means inhibition above about 30%;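 further: 0% = DMSO wells and 100% = wells lacking the enzyme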
Active calls of the source: *; ? = inconclusive; · = no result given; + = active, no number. Sampled rows, rich in hits. Any-hit rate of the full collection: about 4%.

SMILES	Rv3671c inh	RecA intein inh	Mtb FBA inh	Mtb bLac sens	UGM FP inh	GDH-TPI inh
O=S(=O)(Nc1ccc(-c2csc(-c3ccccc3)n2)cc1)c1ccc(F)cc1	-165	-3	3	4	2	1
Cc1ccc(Nc2c(-c3ccco3)nc3ccccn23)cc1	3	-3	121*	2	2	22
COc1ccc(/C=C/C(=O)NC(=S)NNC(=O)c2cc(OC)c(OC)c(OC)c2)cc1OC	8	2	0	-9	1	51*
COc1ccc(/C=N/Nc2nc3ccccc3c(=O)n2-c2ccccc2)cc1OC	-3	-1	-3	4	-2	60*
COc1ccc(NC(=O)Nc2cnccn2)cc1OC	2	-3	3	-1	1	-11
CCCc1ccc(S(=O)(=O)N2CCN(C(C)C(=O)NCc3ccc(OC)cc3)CC2)cc1 (stereo unspecified)	-6	·	2	10	0	8
O=C1NC(=S)N/C1=C/c1cc([N+](=O)[O-])ccc1O	-4	3	-21	-2	-3	34*
CS(=O)(=O)c1ccc(N2CCN(c3ccccn3)CC2)c([N+](=O)[O-])c1	6	0	2	-2	-2	4
O=C(CSc1nc(O)cc(=O)n1-c1ccccc1)Nc1ccc(Br)cn1	-7	5	4	2	0	5
Cn1c(=O)c2c(nc3n2CC(COc2ccccc2)O3)n(C)c1=O (stereo unspecified)	·	-1	0	-5	7	7
COc1ccc(/C=C(\NC(=O)c2cccs2)C(=O)Nc2ccccc2C)cc1OC	6	1	0	0	0	38*
COc1ccc(CSC2=C(C#N)C(=O)NC3(CCCCC3)S2)cc1	·	·	-3	·	·	34*
CC(C)c1csc(CN2CCC(C(=O)Nc3cccc(-c4ccco4)c3)CC2)n1	·	·	-3	·	·	-4
O=C(O)c1ccc(Nc2nc(-c3ccccc3)nc3ccccc23)cc1	-45	3	8	22	-1	47*
CC1CCN(C(=O)c2[nH]cnc2C(=O)Nc2cccc(Cl)c2)CC1	-4	·	0	-1	5	2
CCOc1ccc(/C=N/NC(=S)NC2CC3CC2C2C=CCC32)cc1 (stereo unspecified)	7	3	4	0	2	6
Cn1c(=O)c2cc(NC(=O)NCc3ccc(F)cc3)ccc2n1C	·	·	162*	·	·	12
O=C1CC/C=C\C[C@@H](CC(=O)N(CCO)Cc2ccccc2)C(=O)N[C@H](Cc2c[nH]c3ccccc23)CO1	3	·	-1	-2	0	-4
CC1(C)CNc2cc([N+](=O)[O-])ccc2S1	3	1	-6	-4	1	17
CC(C)n1c(=O)c2ccccc2n1Cc1cn(-c2ccccc2)nn1	·	·	120*	·	·	·
COc1cc(/C=N/NC(=S)Nc2cccc(S(=O)(=O)N(C)C)c2)ccc1O	4	-12	1	-4	·	45*
CC(=O)Nc1nc(CC(C)C)cc(-c2ccccc2)c1C#N	8	2	3	-4	3	2
CCOCCCNC(=O)c1cc2c(=O)n3cccc(C)c3nc2s1	-8	-12	24	-6	2	15
COc1ccc2c(c1OC)C(=O)OC2CC(=O)c1ccc(N(C)C)cc1 (stereo unspecified)	1	-5	-8	-2	-1	31*
COc1ccc2nc(N3C(=O)CNC3=S)sc2c1	9	0	1	59	1	64*
SMILES	Rv3671c inh	RecA intein inh	Mtb FBA inh	Mtb bLac sens	UGM FP inh	GDH-TPI inh
Cc1cc(=O)oc2cc(NC(=O)CCCC(=O)O)ccc12	-8	0	+	-10	-1	19
CC(=O)Nc1ccc(-n2cc(-c3ccccc3)[nH]c2=S)cc1	-10	3	1	-5	3	3
Cc1cccc(Nc2nc(NCCCN3CCOCC3)nc(N)c2[N+](=O)[O-])c1	3	-1	-5	2	-2	64*
COc1ccc(-c2csc(NC(=O)CSCc3c(C)noc3C)n2)c(OC)c1	-1	5	-1	81	0	-6
Cc1nn(C(=O)CNS(=O)(=O)c2ccccc2)c(C)c1Sc1ccc(Cl)cc1	5	32*	-2	5	3	0
Nc1ccc(-c2nc3ccc(N)cc3[nH]2)cc1	7	-14	+	9	2	18
CCOc1cc(/C=C2\C(=N)N3N=C(N4CCCCC4)SC3=NC2=O)ccc1OC(=O)c1ccco1	11	35*	4	74	-2	20
Cc1ccc(C(=O)NCc2ccco2)c(C)c1	·	-1	1	0	-3	-6
Cc1cccc(S(=O)(=O)Nc2nc3ccccc3nc2NCC2CCCO2)c1 (stereo unspecified)	16	-1	4	-6	1	33*
CN(Cc1nccn1C)C(=O)CC1C(=O)NCCN1Cc1ccc(F)cc1Cl (stereo unspecified)	1	-1	3	?	2	3
N#CCc1ccc(NC(=O)/C=C/c2ccc([N+](=O)[O-])o2)cc1	·	8	-1	·	·	34*
O=C(NCCC1=CCCCC1)c1coc(=O)c(Br)c1	-8	-2	14	0	2	39*
CC(C(=O)Nc1ccccc1C#N)N1C(=O)NC2(CCCCCC2)C1=O (stereo unspecified)	·	·	2	·	·	7
COc1cc(-c2cc(C(=O)Nc3c(Cl)cc(Cl)cc3Cl)c3ccccc3n2)cc(OC)c1OC	-13	-9	-2	5	3	17
CCOC(=O)N1CCN(C(=O)c2cc3c(s2)-c2c(C)cccc2OC3)CC1	-3	-18	143*	-2	2	21
CC#CC(=O)N1CCC(CCC(=O)N(C)Cc2ccccc2)CC1	3	0	1	9	5	-2
Cc1ccc(CNC(=O)c2ccc(N3CCC4(CC3)CC(c3ccccc3)=NO4)c(NC(=O)c3ccc(Cl)c([N+](=O)[O-])c3)c2)cc1	-30	-2	-1	-4	-1	10
COc1ccc2c(C)c(Cl)c(=O)oc2c1	5	-9	153*	-7	1	16
N#C/C(=C\C=C\c1ccccc1)c1nc(-c2ccc3c(c2)OCO3)cs1	1	-3	2	56	20*	14
O=C1c2nc3cc(-c4ccco4)[nH]n3c(=O)c2CN1C1CCCCC1	2	2	129*	-4	2	-1
C=CCN(CC=C)c1nc2ccccc2nc1C(C#N)C(=O)OC(C)C (stereo unspecified)	-4	-63	36*	0	-2	10
COc1ccc(-c2cnnc(N/N=C/c3ccc(OC)c(OC)c3)n2)cc1	6	-9	-2	6	-1	54*

Assay outcomes as filed in PubChem BioAssay.
